Hits are enriched below; roughly 7.3% of the tested compounds scored in any of these assays.
Rab9 prom act = qHTS Assay for Rab9 Promoter Activators; Potency, µM (titrated, usually from 9.22 µM), inactives show at the top dose activation, negative = inhibition, most hits filed as activators; Huh7 Rab9 promoter-luciferase reporter, luminescence, 24 h; AID 485297, 2010; hit rate 2.8% among 320,000; further: % of control where 0% means no effect; nearly all actives have a fitted effect of over 60% in size
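Measured in stably transfected Huh7 cells bearing a Rab9 promoter–luciferase construct: 24 h compound treatment at 37 °C, followed by luminescence detection.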
FLuc counter = qHTS profiling assay for firefly luciferase inhibitor/activator using purifed enzyme and Km concentrations of substrates (counterscreen for miR-21 project); AID 588342, 2011; Potency, µM (highest dose often 57.5 µM), for the others: at the top dose activity change, negative = inhibition, usual class: inhibitors; hit rate 6.9% among 360,000; purified FLuc, Km substrates, luminescence inhibition;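 further: plate controls were vehicle for no effect and reference inhibitor for full effect; nearly all actives have a fitted effect of over 55% in size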
Target sequence (P08659 whole entry, looked up): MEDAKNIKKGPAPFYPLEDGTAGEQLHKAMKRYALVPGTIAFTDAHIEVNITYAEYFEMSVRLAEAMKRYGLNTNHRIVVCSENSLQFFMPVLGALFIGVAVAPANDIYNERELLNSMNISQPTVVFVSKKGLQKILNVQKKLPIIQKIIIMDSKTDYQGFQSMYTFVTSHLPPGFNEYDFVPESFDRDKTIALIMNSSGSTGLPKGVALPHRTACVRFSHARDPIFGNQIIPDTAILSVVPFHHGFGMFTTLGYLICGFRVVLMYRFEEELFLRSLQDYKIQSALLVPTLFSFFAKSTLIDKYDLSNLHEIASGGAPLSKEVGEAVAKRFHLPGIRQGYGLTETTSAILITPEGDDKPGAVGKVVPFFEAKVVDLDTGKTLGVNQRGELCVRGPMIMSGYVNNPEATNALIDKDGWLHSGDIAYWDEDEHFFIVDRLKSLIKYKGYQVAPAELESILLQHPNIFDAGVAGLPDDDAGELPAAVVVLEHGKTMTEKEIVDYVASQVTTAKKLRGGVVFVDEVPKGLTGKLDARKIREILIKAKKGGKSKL
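Purified P. pyralis luciferase, 10 nM final, with Km-level 10 uM D-luciferin and 10 uM ATP in 50 mM Tris acetate pH 7.5, 10 mM Mg acetate, 0.01% Tween-20, 0.05% BSA; 6-point qHTS titration about 60 µM downward; luminescence read.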
SMN2 splice enh = qHTS Assay for Enhancers of SMN2 Splice Variant Expression; AID 1458, 2008; hit rate 2.8% among 210,000; Potency, µM (top dose mostly 46.1 µM), for inactives: at the highest dose activity change, positive = activation, actives largely listed as activators; HEK293 SMN2-luciferase splicing reporter, luminescence, 30-36 h; further: % of control where 0% means no effect; nearly all actives have a fitted effect of over 55% in size
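HEK293 cells carry an SMN2 […]–luciferase reporter in which exon 7 inclusion puts luciferase in frame. Cells were plated 10-12 h before compound addition, then incubated 30-36 h at 37C. ONE-Glo luminescence was read; sodium butyrate at 4.5 mM final served as control.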
ELG1 genotoxic = qHTS screen for small molecules that induce genotoxicity in human embryonic kidney (HEK293T) cells expressing luciferase-tagged ELG1; HEK293T ELG1-luciferase reporter, luminescence, 16 h; Potency, µM (highest dose often 46 µM), without a hit: at the top dose activity change, positive = activation, most hits filed as activators; hit rate 1.3% among 330,000; AID 504466, 2011; further: % of control where 0% means no effect; nearly all actives have a fitted effect of over 60% in size
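Reporter readout depends on ELG1 protein level, which increases with genetic stress. After 16 hr compound exposure at 37 °C, luciferase activity was quantified using ONE-Glo.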
Luc counter = Counterscreen for Luciferase (Kinase-Glo TM) Inhibition. hit rate 0.28% among 200,000. Potency, µM (doses to about 38.3 µM), for inactives: at the top dose activity change, negative = inhibition, hits mostly inhibitors. Kinase-Glo luciferase, ATP luminescence, 8 min. AID 1379, 2008; further: on the % scale 0 is the no-effect control and ±100 the full control effect; nearly all actives have a fitted effect of over 60% in size
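Compounds were added to a substrate mix at pH 7.2 (50 mM imidazole, 10 uM ATP, within the enzyme's linear range), followed by Kinase-Glo detection reagent; luminescence was measured after 8 minutes at ambient temperature.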
NPC1 promoter act = qHTS Assay for NPC1 Promoter Activators. Huh7 NPC1 promoter luciferase reporter, 24 h. Potency, µM (titrated, usually from 9.22 µM), for the others: at the top dose activation, usual class: activators. hit rate 2.4% among 320,000; further: % of control where 0% means no effect; nearly all actives have a fitted effect of over 60% in size
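Quantitative HTS used a cell-based reporter: Huh7 cells stably bearing the NPC1 promoter upstream of luciferase were treated with compounds for 24 h, and promoter activation was read as luminescence.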
* marks the source's active call; other numbers are inactive results; [ ] = dose if it differs, or a comment. The call rests on the fitted dose curve; in most records, active means well fitted curve in the direction sought with a large enough effect; inconclusive means small, poorly fitted or top-dose-only effect, or another doubt; inactive means no such curve, though single readings can be large; an effect the other way counts as inactive or inconclusive. Potency means the concentration at half of the fitted maximal effect.

For NCCOC[C@H](N)C(=O)O the results were SMN2 splice enh -5%[9.22 µM] and Luc counter -2%[7.66 µM].
For COc1ccc2c(c1)c1c(c(=O)n(-c3ccc(OC)c(OC)c3)c(=O)n1Cc1ccccc1C)n2C the results were FLuc counter 0%.
For CCOC(=O)/C(C#N)=C/Nc1ccccc1OC the results were Rab9 prom act 2.2µM*, FLuc counter 6.7µM*, SMN2 splice enh inconclusive, ELG1 genotoxic inconclusive, Luc counter -5% and NPC1 promoter act 3.2µM*.
`CCOC(=O)CSc1nc2ccc(N)cc2s1` gave Rab9 prom act 0%, FLuc counter 19µM*, SMN2 splice enh 4%, ELG1 genotoxic 8%, Luc counter 1% and NPC1 promoter act -2%.
`CC(C)NC(=O)C1CCN(C2CCN(C(=O)c3cc4c(s3)CCCCC4)CC2)CC1` gave Rab9 prom act -13%, FLuc counter -8%, SMN2 splice enh -22%, ELG1 genotoxic -7%, Luc counter 3% and NPC1 promoter act -5%.
`O=C(Nc1cccc(Cl)c1)c1ccc2c(=O)n3c(nc2c1)CCCCC3` gave Rab9 prom act 0.89µM*, FLuc counter 3.4µM*, SMN2 splice enh inconclusive, ELG1 genotoxic inconclusive, Luc counter -1% and NPC1 promoter act 1.6µM*.
For O=C(Nc1nc2ccccc2s1)c1ccc(Cl)s1 the results were Rab9 prom act inconclusive, FLuc counter 1.9µM*, SMN2 splice enh 6.3µM*, ELG1 genotoxic 1.2µM*, Luc counter 1% and NPC1 promoter act 1µM*.
Screening CCOC(=O)c1ccc(NC(=O)Oc2cc(C)c(Cl)cc2C(C)C)cc1 returned Rab9 prom act 4.5µM*, FLuc counter -9%, ELG1 genotoxic 5% and NPC1 promoter act 2%.
Screening CN1CCN(C(=O)c2ccc(COc3ccc(Cl)cc3Cl)cc2)CC1 returned Rab9 prom act 1%, FLuc counter 12µM*, SMN2 splice enh -4%, ELG1 genotoxic 20%, Luc counter -2% and NPC1 promoter act -2%.
For CCOCCc1nn2c(=O)cc(COC(=O)C(CC)c3ccccc3)nc2s1 (configuration not stated) the results were FLuc counter -4%.
CCOc1ccccc1NC(=O)NC(CC)c1c(-n2cccc2)sc2c1CCN(C)C2 (configuration not stated) was read as FLuc counter 1%.
`Nc1ccc2c(c1)nnn2-c1ccccc1` gave Rab9 prom act 25%, FLuc counter inconclusive, ELG1 genotoxic 12% and NPC1 promoter act inconclusive.
For C=COCCNC(=O)Nc1ccc(Cl)c(Cl)c1 the results were Rab9 prom act inconclusive, FLuc counter 17µM*, SMN2 splice enh 27%, ELG1 genotoxic -3%, Luc counter 3% and NPC1 promoter act inconclusive.
For C(=N\n1cnnc1)/c1ccc2c(c1)OCCO2 the results were Rab9 prom act -2%, FLuc counter -17%, SMN2 splice enh 13%, ELG1 genotoxic 4%, Luc counter 2% and NPC1 promoter act 1%.
Cc1ccc(NC(=O)c2ccc(NC(=O)N3CCSc4ncccc43)cc2)c(Cl)c1 was read as FLuc counter -1%.
Screening Cc1ccc(CONC(=O)c2ccc(C)cc2)cc1 returned Rab9 prom act inconclusive, FLuc counter 13µM*, ELG1 genotoxic inconclusive and NPC1 promoter act inconclusive.
`COc1cc(-c2nc(-c3ccccc3)c(-c3ccc(Br)cc3)[nH]2)cc(OC)c1O` gave FLuc counter -1% and SMN2 splice enh 8%.
For Fc1ccc(C(NCCc2ccccc2)c2nnc(-c3ccccc3Cl)o2)cc1 (configuration not stated) the results were FLuc counter -4% and SMN2 splice enh -13%.
